Active and inactive are the calls of the source. Calls come from the whole dose curve; as a rule, active = well fitted curve in the direction sought with a large enough effect; inactive = no such curve, though single readings can be large or run the other way.
Molecular target: Epidermal growth factor receptor (Homo sapiens) (UniProt P00533)
Test: Assay for Inhibitors of the ERK Signaling Pathway using a Homogeneous Screening Assay: EGFR L858R Kinase Inhibition
Details: EGFR L858R kinase biochemical inhibition assay; series mostly up to 65.8 µM
Description: qHTS Assay for Inhibitors of the ERK Signaling Pathway using a Homogeneous Screening Assay
NIH Chemical Genomics Center [NCGC]
NIH Molecular Libraries Screening Centers Network [MLSCN]
Assay Submitter (PI): Dr. Wei Zheng, NCGC/NIH
The Ras/extracellular-signal-regulated kinase (ERK) mitogen activated protein (MAP) kinase signaling pathway (ERK1/2 cascade) plays is a key role in transmitting signals from the cell surface to the nucleus (Nishida and Gotoh 1993; Chang and Karin, 2001). The cascade is initiated by the small G-protein Ras, which recruits Raf […], where activation occurs. Alternatively, this pathway can be activated by elevating intracellular cAMP.
Activation of the ERK pathway is essential in increased cell division and cell survival. Sustained and constitutive activation of the ERK pathway, however, has been linked to uncontrolled cell proliferation, increased cell survival, and tumor progression. Thus, the ERK has been as an attractive target for cancer chemotherapy in the past few years (Sebolt-Leopold and Herrera, 2004). Given its physiological and pathological importance, assessment of ERK phosphorylation has been broadly performed in both basic research and drug discovery. Most assays for the measurement of ERK phosphorylation use the antibody-based detection methods, such as western blot and ELISA. These assays require multiple reagent additions with cell wash steps and are not suitable for high-throughput screening.
The current cell-based ERK phosphorylation assay was performed using AlphaScreen platform. AlphaScreen is a two bead-based proximity-dependent chemical energy transfer luminescent assay platform. The assay reagents (ERK SureFire(TM) kit) were supplied from TGR BioSciences (Australia). […]
The HTRF kinase assay (components supplied as kit by Cisbio) was chosen for the EGFR and EGFR mutant enzyme assays that applied the time resolved fluorescence resonance energy transfer (TR-FRET) principle. […]

Chain of Epidermal growth factor receptor (Homo sapiens) (P00533 whole entry L858R, looked up): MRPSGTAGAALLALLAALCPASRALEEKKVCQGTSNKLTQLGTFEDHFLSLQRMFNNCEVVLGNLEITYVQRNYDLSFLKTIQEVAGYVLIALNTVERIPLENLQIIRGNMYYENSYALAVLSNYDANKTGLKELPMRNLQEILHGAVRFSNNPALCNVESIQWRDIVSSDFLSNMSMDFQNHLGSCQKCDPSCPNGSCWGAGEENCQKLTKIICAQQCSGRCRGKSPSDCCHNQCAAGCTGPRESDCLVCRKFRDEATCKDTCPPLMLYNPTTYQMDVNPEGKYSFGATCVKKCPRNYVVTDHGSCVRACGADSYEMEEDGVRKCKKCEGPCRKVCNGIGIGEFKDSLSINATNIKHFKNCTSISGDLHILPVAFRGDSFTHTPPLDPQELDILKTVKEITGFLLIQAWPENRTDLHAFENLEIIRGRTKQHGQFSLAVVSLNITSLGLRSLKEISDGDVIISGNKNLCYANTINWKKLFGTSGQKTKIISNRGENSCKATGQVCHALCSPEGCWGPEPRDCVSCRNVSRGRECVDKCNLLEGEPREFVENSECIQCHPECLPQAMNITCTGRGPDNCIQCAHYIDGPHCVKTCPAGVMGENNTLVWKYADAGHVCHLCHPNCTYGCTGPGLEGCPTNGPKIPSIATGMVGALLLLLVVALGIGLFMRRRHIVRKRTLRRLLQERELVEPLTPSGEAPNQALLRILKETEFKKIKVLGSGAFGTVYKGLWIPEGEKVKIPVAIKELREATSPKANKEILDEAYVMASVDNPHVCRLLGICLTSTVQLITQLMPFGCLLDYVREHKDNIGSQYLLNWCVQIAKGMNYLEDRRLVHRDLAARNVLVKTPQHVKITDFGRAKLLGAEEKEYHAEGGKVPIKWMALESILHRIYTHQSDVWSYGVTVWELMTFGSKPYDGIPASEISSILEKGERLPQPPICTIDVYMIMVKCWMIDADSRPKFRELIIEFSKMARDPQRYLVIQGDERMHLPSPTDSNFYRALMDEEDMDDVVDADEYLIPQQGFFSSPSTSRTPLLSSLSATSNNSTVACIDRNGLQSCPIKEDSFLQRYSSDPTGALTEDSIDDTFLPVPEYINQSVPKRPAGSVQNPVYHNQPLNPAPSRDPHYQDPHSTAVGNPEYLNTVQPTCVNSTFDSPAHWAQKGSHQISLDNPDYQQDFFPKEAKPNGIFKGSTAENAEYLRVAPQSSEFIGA

Row | Structure (SMILES) | outcome
1 | CCn1nc(-c2ccccc2)nc2c(=O)n(C)c(=O)nc1-2 | inactive
2 | Cc1nc2c(=O)n(C)c(=O)nc-2n(C)n1 | inactive
3 | CN1CCN(c2cccc3c2C(=O)c2ccccc2C3=O)CC1 | inactive
